We go through eight molecules from PubChem BioAssay (NCI).

SMILES strings stand for the structures. About 83,000 compounds went through this panel and 20% of them were active in at least one assay; those are over-represented in the sample as a whole.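 Single-dose data. Exposure time 48 hours. Values below 10 considered active.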 Values without a mark were called inactive. Calls of active or inactive are those of the source.

Among the test systems are HCT-15 colon; HT29 colon; SNB-75 CNS; SNB-19 CNS; PC-3 prostate; SK-MEL-5 melanoma; UACC-62 melanoma; LOX IMVI melanoma; SK-MEL-28 melanoma; SK-MEL-2 melanoma; EKVX NSCLC; SN12C renal; UO-31 renal; TK-10 renal; ACHN renal; CAKI-1 renal; A498 renal; CCRF-CEM leukemia; MOLT-4 leukemia; U251 CNS.
What all share (assay): NCI-60 one-dose screen, 48 h (100 = growth as untreated, 0 = no growth, -100 = all killed)
Settings in all cases: 10 µM unless noted

Regarding `C(=C1c2ccccc2-c2ccccc21)c1ccccn1`, the growth with HCT-15 colon is 42.8%; with HT29 colon, 17%; with SNB-75 CNS, 62.5%; with SNB-19 CNS, 73.6%; in the test on PC-3 prostate it was 78.1%; with SK-MEL-5 melanoma it was 78.3%. Besides, the growth in the test with UACC-62 melanoma is 52.9%; in the test on LOX IMVI melanoma, 57.2%; with SK-MEL-28 melanoma it was 81%; in the test on SK-MEL-2 melanoma it was 54.2%; in the test with EKVX NSCLC, 70.6%; in the test with SN12C renal, 80.3%. The growth is 79.6% with UO-31 renal; 91.7% with TK-10 renal; 96.5% with ACHN renal; 52% with CAKI-1 renal; 97.8% in the test on A498 renal; 85.5% in the test on CCRF-CEM leukemia. Further, the growth in the test with MOLT-4 leukemia is 67.3%.
`O=C(CNC(=O)c1cccc2ccccc12)Nc1ccccc1Oc1cccc(O)c1`: the growth in the test on HCT-15 colon is 22.6% [5 µM]; in the test with HT29 colon it was 14.8% [5 µM]; in the test on SNB-75 CNS, 4.28% [5 µM] (active); in the test on SNB-19 CNS it was 38% [5 µM]; in the test on U251 CNS it was 14.3% [5 µM]; with PC-3 prostate, 28.1% [5 µM]. Also, the growth was 26.4% [5 µM] with SK-MEL-5 melanoma; 33.4% [5 µM] in the test with LOX IMVI melanoma; 57.3% [5 µM] with SK-MEL-28 melanoma; 47.2% [5 µM] in the test on EKVX NSCLC; 49% [5 µM] in the test on SN12C renal; 44.5% [5 µM] in the test on UO-31 renal. Further, the growth is 42% [5 µM] with TK-10 renal; 51% [5 µM] in the test on ACHN renal; 11.5% [5 µM] with A498 renal; 15.1% [5 µM] with CCRF-CEM leukemia; 11.9% [5 µM] in the test with MOLT-4 leukemia.
`CCN(CC)c1ccc(/C=C/C(=O)c2cccc(NS(C)(=O)=O)c2)cc1`: the growth in the test on HCT-15 colon is 27.8%; in the test on HT29 colon it was 5.36% (active); in the test on SNB-75 CNS it was 48.4%; in the test on SNB-19 CNS it was 74.6%; in the test on U251 CNS, 41.6%; with SK-MEL-5 melanoma, 39.6%. Also, the growth in the test with UACC-62 melanoma was 36.1%; with LOX IMVI melanoma it was 15%; in the test with SK-MEL-28 melanoma, 72.5%; with SK-MEL-2 melanoma, 83.1%; in the test with EKVX NSCLC, 57.6%; in the test on SN12C renal, 40.3%. For the same molecule, the growth in the test with UO-31 renal is 37.2%; with TK-10 renal, 25.6%; with ACHN renal it was 37.7%; in the test with A498 renal, 22.8%; with CCRF-CEM leukemia it was 13.3%; in the test with MOLT-4 leukemia it was 8.78% (active).
With `N=C1c2nc3n(c2C(=O)c2nc4n(c21)CCCCC4)CCCCC3`, the growth with HCT-15 colon is 109%; in the test with HT29 colon it was 106%; in the test on SNB-75 CNS, 105%; in the test with SNB-19 CNS, 113%; in the test on PC-3 prostate, 113%; in the test on SK-MEL-5 melanoma, 88.7%. For the same molecule, the growth is 110% in the test with UACC-62 melanoma; 92% with LOX IMVI melanoma; 118% in the test with SK-MEL-28 melanoma; 118% in the test with SK-MEL-2 melanoma; 103% in the test on EKVX NSCLC; 106% with SN12C renal. The growth was 83.6% with UO-31 renal; 142% in the test with TK-10 renal; 105% in the test with ACHN renal; 95.1% in the test with CAKI-1 renal; 91.6% with A498 renal; 104% in the test on CCRF-CEM leukemia. Moreover, the growth with MOLT-4 leukemia is 93.7%.
Take `CCn1cnc(C[C@H](NC(=O)[C@H](CCCCNC(=O)Nc2cc(C(F)(F)F)cc(C(F)(F)F)c2)NC(=O)Nc2cc(C(F)(F)F)cc(C(F)(F)F)c2)C(=O)OC)c1`: the growth with HCT-15 colon was 48.1% [100 µM]; with HT29 colon it was -99.4% [100 µM] (active); in the test on SNB-75 CNS, -36.4% [100 µM] (active); in the test with SNB-19 CNS, -36.5% [100 µM] (active); with U251 CNS, -100% [100 µM] (active); in the test on PC-3 prostate, -38.5% [100 µM] (active). The growth was -100% [100 µM] (active) with SK-MEL-5 melanoma; -99.5% [100 µM] (active) with SK-MEL-28 melanoma; -100% [100 µM] (active) in the test with SK-MEL-2 melanoma; -6.45% [100 µM] (active) in the test with SN12C renal; 49.4% [100 µM] in the test with UO-31 renal; -36.5% [100 µM] (active) with TK-10 renal. Also, the growth in the test on ACHN renal was -40.4% [100 µM] (active); with CAKI-1 renal it was 68.4% [100 µM]; in the test on A498 renal, -52.4% [100 µM] (active); in the test with MOLT-4 leukemia it was -33.8% [100 µM] (active).
Take `COc1ccc(C2=NN(C(C)=O)C(c3c(C)nn(-c4ccccc4)c3N3CCOCC3)C2)cc1` (configuration not stated): the growth in the test with HCT-15 colon was 103%; with HT29 colon, 101%; in the test on SNB-75 CNS, 74.4%; with SNB-19 CNS, 85.8%; in the test on U251 CNS, 89.3%; in the test on PC-3 prostate, 79.7%. In addition, the growth is 97.6% in the test on SK-MEL-5 melanoma; 97.8% in the test with LOX IMVI melanoma; 108% with SK-MEL-28 melanoma; 106% in the test with SK-MEL-2 melanoma; 88.2% in the test with EKVX NSCLC; 91.9% in the test with SN12C renal. For the same molecule, the growth in the test with UO-31 renal was 77.2%; with ACHN renal it was 95%; with A498 renal, 91.3%; in the test with CCRF-CEM leukemia, 95.4%; in the test on MOLT-4 leukemia, 88%.
As for `CN(C)c1ncnc2c1ncn2C1CCCCO1` (configuration not stated), the growth in the test on HCT-15 colon is 100%; with HT29 colon it was 109%; with SNB-75 CNS it was 86.4%; in the test with SNB-19 CNS, 97.1%; in the test with U251 CNS, 108%; in the test with PC-3 prostate, 91.3%. The growth in the test on SK-MEL-5 melanoma was 107%; in the test with LOX IMVI melanoma, 101%; in the test on SK-MEL-28 melanoma it was 97.6%; in the test with SK-MEL-2 melanoma it was 102%; with EKVX NSCLC, 102%; in the test on SN12C renal, 93.8%. In addition, the growth was 73.2% in the test on UO-31 renal; 101% with TK-10 renal; 104% in the test on ACHN renal; 102% in the test with CAKI-1 renal; 94.9% in the test on CCRF-CEM leukemia; 95.1% in the test with MOLT-4 leukemia.
For `CC(=O)O[C@H]1CC[C@@]2(C)C(=CC[C@@H]3[C@@H]2CC[C@]2(C)C(c4cccnc4)=CC[C@@H]32)C1`, the growth with HCT-15 colon was 51.4%; in the test on HT29 colon, 22.1%; in the test on SNB-75 CNS, 51%; in the test with SNB-19 CNS, 72.3%; in the test on U251 CNS, 53%; in the test with SK-MEL-5 melanoma, 20.9%. In addition, the growth in the test with UACC-62 melanoma was 44.1%; with LOX IMVI melanoma, 63.4%; with SK-MEL-28 melanoma, 44.4%; in the test on SK-MEL-2 melanoma, 23.6%; in the test on EKVX NSCLC, 49.5%; with SN12C renal, 96.7%. Moreover, the growth was 33.5% in the test on UO-31 renal; 90.8% in the test with TK-10 renal; 44.7% in the test on ACHN renal; 91.5% in the test with A498 renal; 48.3% with CCRF-CEM leukemia; 46% in the test on MOLT-4 leukemia.
